High-throughput results (PubChem)
Compounds with a hit are over-represented: about 9.4% of the library has one in this group of screens.
Rab9 promoter act – activators of Rab9 promoter | Huh7 Rab9 promoter-luciferase reporter, luminescence, 24 h | Potency, µM (top dose mostly 9.22 µM), without a hit: top-dose activation, negative = inhibition, most hits filed as activators | AID 485297 | actives 2.8% (n = 320,000); note: % of control where 0% means no effect; nearly all actives have a fitted effect of over 60% in size
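Quantitative HTS format; Huh7 Rab9-luciferase reporter cells (1500/well) receive compound 2 h post-plating, incubate 24 h at 37 °C, then get luciferase reagent for 10 min before luminescence reading.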
ELG1 genotox – genotoxicity induction in ELG1-luciferase HEK293T cells | HEK293T ELG1-luciferase reporter, luminescence, 16 h | Potency, µM (titrated, usually from 46 µM), for inactives: top-dose activity change, positive = activation, most hits filed as activators | actives 1.3% (n = 330,000); note: % of control where 0% means no effect; nearly all actives have a fitted effect of over 60% in size
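ELG1-luciferase HEK293T cells, 2,000/well; compound pinned in; 16 hr, 37 °C, 5% CO2; ONE-Glo, 30 min RT; luminescence on CCD imager.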
NPC1 prom act – activators of NPC1 promoter; actives 2.4% (n = 320,000); Potency, µM (highest dose often 9.22 µM), for the others: at the top dose activation, hits mostly activators; Huh7 NPC1 promoter luciferase reporter, 24 h; note: % of control where 0% means no effect; nearly all actives have a fitted effect of over 60% in size
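Stably transfected Huh7 (NPC1 promoter→luciferase), 1500 cells/well in Opti-MEM + 10% FBS, 2 h settle, then compound 24 h at 37 °C. Luminescence after 10 min with Amplite reagent.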
ELG1 repair inh – inhibitors of ELG1-dependent DNA repair in HEK293T cells | Potency, µM (highest dose often 46.1 µM), for inactives: top-dose activity change, negative = inhibition, actives largely listed as inhibitors | HEK293T ELG1-luciferase reporter, luminescence, 16 h; DNA damage induced by 5-fluorouridine | actives 2.3% (n = 330,000) | AID 504467; note: % is set by controls: 0 for no effect and ±100 for the full control effect; nearly all actives have a fitted effect of over 55% in size
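Quantitative HTS, concentration-response format. 2,000 cells/well co-treated with 5-fluorouridine and compound, 16 hr in 5% CO2 at 37 °C; ONE-Glo luminescence read after 30 min.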
FLuc counter – inhibits or activates purified firefly luciferase, miR-21 counter-screen; purified FLuc, Km substrates, luminescence inhibition; Potency, µM (top dose mostly 57.5 µM), for inactives: at the top dose activity change, negative = inhibition, most hits filed as inhibitors; actives 6.9% (n = 360,000); AID 588342;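 note: plate controls were vehicle for no effect and reference inhibitor for full effect; nearly all actives have a fitted effect of over 55% in size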
Target sequence (P08659 whole entry, looked up): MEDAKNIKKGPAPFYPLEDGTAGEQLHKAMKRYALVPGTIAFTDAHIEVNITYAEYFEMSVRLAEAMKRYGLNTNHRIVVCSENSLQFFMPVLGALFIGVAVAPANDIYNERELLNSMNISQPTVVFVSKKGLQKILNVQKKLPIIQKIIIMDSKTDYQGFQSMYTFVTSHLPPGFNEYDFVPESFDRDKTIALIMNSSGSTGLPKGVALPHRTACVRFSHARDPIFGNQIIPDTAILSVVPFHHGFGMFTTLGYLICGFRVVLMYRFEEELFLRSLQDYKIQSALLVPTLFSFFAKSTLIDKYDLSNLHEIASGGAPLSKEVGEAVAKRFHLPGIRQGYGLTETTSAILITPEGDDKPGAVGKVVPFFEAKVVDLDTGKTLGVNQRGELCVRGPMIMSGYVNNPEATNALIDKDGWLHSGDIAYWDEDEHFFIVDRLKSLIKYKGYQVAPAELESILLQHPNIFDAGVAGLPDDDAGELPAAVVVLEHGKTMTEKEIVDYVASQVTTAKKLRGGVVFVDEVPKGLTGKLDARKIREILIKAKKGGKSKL
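Purified P. pyralis luciferase, 10 nM final, with Km-level 10 uM D-luciferin and 10 uM ATP in 50 mM Tris acetate pH 7.5, 10 mM Mg acetate, 0.01% Tween-20, 0.05% BSA; 6-point qHTS titration about 60 µM downward; luminescence read.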
SMN2 splice enh – enhancers of SMN2 splice variant expression | Potency, µM (titrated, usually from 46.1 µM), inactives show top-dose activity change, positive = activation, most hits filed as activators | AID 1458 | actives 2.8% (n = 210,000) | HEK293 SMN2-luciferase splicing reporter, luminescence, 30-36 h; note: % of control where 0% means no effect; nearly all actives have a fitted effect of over 55% in size
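qHTS luciferase splicing reporter: luminescence rises when SMN2 exon 7 is included in transfected HEK293 cells. Compound exposure lasted 30-36 h at 37C, with 4.5 mM final sodium butyrate as control, followed by a ONE-Glo read.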
* = called active by the depositor; ? = inconclusive; . = no result given; [ ] = remark or other dose. Calls come from the whole dose curve; as a rule, active = well fitted curve in the direction sought with a large enough effect; inconclusive = small, poorly fitted or top-dose-only effect, or another doubt; inactive = no such curve, though single readings can be large; an effect the other way counts as inactive or inconclusive. Potency is the fitted concentration of half-maximal effect.

SMILES	Rab9 promoter act	ELG1 genotox	NPC1 prom act	ELG1 repair inh	FLuc counter	SMN2 splice enh
O=C1CC(Cc2ccccc2)C(=O)N1c1ncccn1 (centres undefined)	?	15µM*	2.2µM*	?	15µM*	.
O=C(/C=C/c1ccc(-c2ccccc2)cc1)NCc1cccnc1	13%	2%	21%	?	7.6µM*	.
O=C(N[C@H]1CCCc2ccccc21)O[C@@H]1C(=O)c2cc(Br)ccc2O[C@H]1c1ccc2c(c1)OCO2	.	.	.	.	.	-1%
CCOc1ccc(N(CC)S(=O)(=O)N2CCCC(C(=O)NCCc3ccccc3OC)C2)cc1 (centres undefined)	.	.	.	.	-13%	.
Cc1c(/C(O)=C2\C(=O)C(=O)N(CCN(C)C)C2c2cccs2)cnn1-c1ccccc1 (centres undefined)	4.5µM*	-1%	2.5µM*	2%	?	-19%
O=C(Nc1ccc2c(c1)OCCO2)c1ccc(Cl)cc1Cl	0.28µM*	?	0.45µM*	?	1.2µM*	.
O=C(Cn1c(=O)n(-c2ccccc2)c(=O)c2c3c(sc21)CCC3)c1ccc(Br)cc1	.	.	.	.	-10%	4%
C[C@H](CO)N1C[C@H](C)[C@@H](CN(C)S(=O)(=O)c2ccc(F)cc2)Oc2ccc(NS(=O)(=O)c3ccc(F)cc3)cc2C1=O	.	0%	.	?	.	.
COC(=O)c1cccc(S(=O)(=O)N2CCC(NC(=O)NC34CC5CC(CC(C5)C3)C4)CC2)c1	1%	-10%	-2%	?	-2%	-14%
COc1cc(NCc2ccccc2O)c2ncccc2c1	9%	0%	7%	13%	-13%	.
COc1cccc(-c2ocnc2C(=O)Nc2ccc3c(c2)CCC3)c1	9%	16%	-1%	7%	19µM*	.
CCOc1cc(C2NN=C(c3ccccc3)S2)ccc1OCc1ccccc1Cl (centres undefined)	?	?	?	?	7.6µM*	158%
CCCn1c(N)c(C(=O)COC(=O)c2c(C)noc2C)c(=O)n(C)c1=O	-5%	-3%	-1%	23µM*	-4%	-25%
CCN(C(=O)CSc1nc2cc(Cl)ccc2c(=O)n1Cc1ccco1)C1CCS(=O)(=O)C1 (centres undefined)	-10%	-3%	-2%	?	0%	-15%
CC(=O)Nc1cccc(NC(=O)c2c(-c3ccccc3)c(-c3ccccc3)nn(C)c2=O)c1	.	.	.	.	-13%	-1%
CCc1ccc(CNC(=O)C2Cc3cc(S(=O)(=O)N4CCCCCC4)ccc3N2C(C)=O)cc1 (centres undefined)	.	.	.	.	0%	.
O=C(Nc1ccccc1)c1cn2ccccc2n1	0.2µM*	?	0.32µM*	?	0.95µM*	.
COc1ccc(-c2[nH]nc3nc(-c4cc(OC)c(OC)c(OC)c4)cc(C(=O)O)c23)cc1	.	.	.	.	2.7µM*	.
OCCc1ccc(O)c(-n2nc3ccccc3n2)c1	26%	?	23%	?	15µM*	.
CCOC(=O)c1c(S(=O)(=O)NCC(=O)Nc2cccc(SC)c2)c(C)n(C)c1C	.	.	.	.	-2%	.
COc1ccc(C(=O)NCC(=O)OCC(=O)Nc2cccc(S(=O)(=O)N3CCCC3)c2)cc1	-9%	-1%	-3%	17%	12µM*	.
COc1ccc(N(Cc2cc3cccc(C)c3[nH]c2=O)C(=O)c2cccc(Cl)c2)cc1	.	.	.	.	-13%	-2%
Cn1nc(C(=O)Nc2nc3ccc(S(C)(=O)=O)cc3s2)ccc1=O	-1%	11%	0%	?	11µM*	-2%
CC1CCc2c(sc3nnn(CC(=O)Nc4cccc(C(F)(F)F)c4)c(=O)c23)C1 (centres undefined)	.	.	.	.	-16%	6%
Cc1cccc(N2CCN(C(=O)COc3cccc4c3OC(C)(C)C4)CC2)c1C	-2%	-13%	2%	26µM*	-3%	-35%
SMILES	Rab9 promoter act	ELG1 genotox	NPC1 prom act	ELG1 repair inh	FLuc counter	SMN2 splice enh
Cc1cc(Cl)c2oc(C(=O)N(CCO)Cc3ccccc3)c(C)c2c1	26%	?	11%	-7%	-20%	.
Cc1cccc(Nc2nc(N)nc(-c3oc4ccccc4c3C)n2)c1	?	?	18%	-3%	?	.
COc1cc(/C=N/Nc2nc3ccccc3s2)ccc1OC(=O)c1ccccc1F	?	6.5µM*	24%	?	?	?
Cc1cc(Cl)ccc1OCC(=O)NNC(=O)c1cnccn1	-9%	2%	-1%	-8%	17µM*	-43%
COc1cccc(CNC(=O)CSc2ncc(S(=O)(=O)c3ccc(Br)cc3)c(=O)[nH]2)c1	.	.	.	.	?	-10%
CCN(CC)C(=O)COc1c(-c2ccco2)oc2ccccc2c1=O	3%	-6%	-5%	?	2%	.
CC(=O)Nc1ccc(N/C=C2/CCCC2=O)cc1	1%	14%	4%	?	-9%	.
Cc1ccc(NC(=O)C(=O)NCC(c2ccc3c(c2)OCO3)N2CCN(C)CC2)cc1C (centres undefined)	.	.	.	.	0%	.
CCSc1nc(-c2ccc(Cl)cc2)nc2c1Cc1c(CO)cnc(C)c1O2	.	.	.	.	0%	.
COc1ccc(-c2cn(-c3ccccc3)nc2C(=O)O)cc1OC	-1%	-1%	0%	-4%	12µM*	.
Cc1ccc(NC(=O)c2oc3ccc(S(=O)(=O)N4CCCCCC4)cc3c2C)c(C)c1	.	.	.	.	0%	.
N#CCCN1CCN(C(=S)c2ccc(-c3cccc(Cl)c3)o2)CC1	?	?	22%	?	19µM*	20%
Cc1cc(C2=NNC(=NC3CCCCC3)SC2)c(C)n1-c1c(C)n(C)n(-c2ccccc2)c1=O	-1%	0%	-2%	?	-3%	?
CCOC(=O)/C=C/COc1ccccc1[N+](=O)[O-]	?	22%	15%	?	15µM*	24%
N#CCCN1CCN(C(=S)c2ccc(-c3ccc(Cl)c(Cl)c3)o2)CC1	26%	?	13%	?	15µM*	9%
C[C@H]1Cc2c(COc3ccccc3)nc3c(c2CO1)CN(C(=O)c1cccnc1)CC3	.	.	.	.	.	0%[9.22 µM]
Cc1cccc(CCNC(=O)c2cccc(N3CCCC3=O)c2)c1	2.5µM*	?	1.4µM*	?	11µM*	.
Cc1ccc(-n2c(C)cc(/C=N/NC(=O)c3ccncc3)c2C)c(C)c1	8%	-4%	-5%	5%	12µM*	-10%
COc1cc(OC)c2c(c1)OC1Cc3cc(OC)c(OC)cc3C2O1 (centres undefined)	.	.	.	.	.	-4%[9.22 µM]
COCCNc1nc2sc3c(c2c(=O)n1Cc1ccco1)CCCCC3	2µM*	?	?	?	?	32µM*
Cc1cccc(C)c1-n1c(C)cc(/C=N/NC(=O)CSc2ncccn2)c1C	-2%	9%	2%	?	?	-5%[1.84 µM]
CCOc1ccc(NC(=O)CNS(=O)(=O)c2ccc(Br)s2)cc1	.	.	.	.	-14%	-9%
CCCCCOC(=O)c1ccc(NC(=O)c2cccc(NC(=O)c3ccccc3C(=O)O)c2)cc1	0%	-2%	2%	-2%	19µM*	.
O=C(NCCCc1ccccc1)c1ccc(F)cc1	1.8µM*	?	?	?	24µM*	.
O=C(Cc1ccccc1[N+](=O)[O-])Nc1cccc(S(=O)(=O)NC2=NCCCCC2)c1	-4%	0%	-4%	?	0%	.
